“And” between values parts separate entries of the source, which are not always exact repeats. Equal values may be shown once. Records with an inconclusive call do not appear. A call without a number means that no potency is given here. Some structures have more than one record in an assay (separate samples or runs), and their calls can disagree. The source made the active and inactive calls. Calls follow the shape of the dose curve; as a rule, active = well fitted cell-killing curve with a large enough effect in the repeat runs; inconclusive = weak or mixed curves, or effect the other way; inactive = flat fitted curve, though single readings scatter.
Potency is read from the fitted curve at half-maximal effect.

This experiment is described as follows: qHTS RealTime-Glo MT Cell Viability Assay in HEK293 cells - 24 hour (AID 1224886). Also: nearly all actives have a fitted effect of over 50% in size. Particulars: RealTime-Glo luminescence; series mostly up to 76.8 µM. The method, boiled down:
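Tox21 10K qHTS, HEK293, 600 cells/well, RealTime-Glo reagent co-dispensed with cells; 5 h preincubation, compound by pintool, 37 C, luminescence at 0–40 h.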
On to `O=C(O)CCl`, for which the Potency entry is “inactive”.
For `C=CCOC(Cn1ccnc1)c1ccc(Cl)cc1Cl` (stereo not given) the value was 24.6 µM (active); for `CC(=O)O`, “inactive”.
For `CCC[N+]1(C)CCCC1` the value was “inactive”; for `CCCCCC[n+]1ccccc1`, “inactive”.
For `CCCC[N+]1(C)CCCCC1` the value was “inactive”; for `COCC(=O)N(c1c(C)cccc1C)C(C)C(=O)OC` (stereo not given), “inactive”; for `Nc1ccccc1`, “inactive”.
With `O=S(=O)(O)O`, the Potency result is “inactive”.
With `C1CCC(NC2CCCCC2)CC1` the entry was “inactive”; with `CCCn1cc[n+](C)c1`, “inactive”; with `O=C(O)C(Cl)(Cl)Cl`, “inactive”.
For `COP(=O)(OC)C(O)C(Cl)(Cl)Cl` (stereo not given) the value was “inactive”; for `CN(C)[C@@H]1C(=O)C(C(N)=O)=C(O)[C@@]2(O)C(=O)C3=C(O)c4c(O)cccc4[C@@](C)(O)[C@H]3[C@H](O)[C@@H]12`, “inactive”.
For `O=C(O)C(Cl)Cl` the value was “inactive”; for `CCOP(=S)(OCC)Oc1ccc2c(C)c(Cl)c(=O)oc2c1`, 14 µM (active) and 43.6 µM (active) and inactive.
With `CC[n+]1ccccc1`, the Potency result was “inactive”.
For `COP(=O)(OC)OC=C(Cl)Cl` the value was “inactive”.
With `CCCCn1cc[n+](C)c1C` the entry was “inactive”.
With `CC(=O)[O][Hg][c]1ccccc1` the figure was 344 nM (active) and 1.1 µM (active) and 239 nM (active).
With `CCCCCCCCCCn1cc[n+](C)c1`, the Potency was 0.389 µM (active).
For `O=C(O)COc1ccc(Cl)cc1Cl` the value was “inactive”.
For the compound `CC[N+](CC)(CC)CC`, the Potency entry was “inactive”.
For the compound `CCCCn1cc[n+](C)c1`, the Potency result is “inactive”.
For the compound `C[C@]12CCC(=O)C=C1CC[C@@H]1[C@@H]2CC[C@]2(C)C(=O)CC[C@@H]12`, the Potency is 27.1 µM (active) and inactive.
